Source: PubChem (National Center for Advancing Translational Sciences (NCATS))
ATXN viability: cell viability loss in ATXN counter-screen; S2 cells (HEK-293 line with an ATXN2-luciferase reporter) viability, CellTiter-Fluor protease fluorescence, 24 h; Potency, µM (doses to about 56.7 µM), actives largely listed as cytotoxic; hit rate 0.49% among 400,000; AID 651635; further: potency means the concentration at half of the fitted maximal effect; nearly all actives have a fitted effect of over 40% in size
ATXN2 expr inh: inhibitors of ATXN2 expression; AID 1745845; Potency, µM (highest dose often 57 µM), for inactives: at the top dose activity change, negative = inhibition, actives largely listed as inhibitors; hit rate 0.72% among 360,000; HEK-293 ATXN2-luciferase reporter, luminescence, 24 h; further: potency means the concentration at half of the fitted maximal effect; on the % scale 0 is the no-effect control and ±100 the full control effect; nearly all actives have a fitted effect of over 55% in size
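qHTS (up to 57 uM final) was run with 24 h compound exposure of reporter cells at 37 °C. Each well was multiplexed: SteadyGlo luminescence measured ATXN2-luciferase expression after a fluorogenic Gly-Phe-AFC viability readout (25 uM final).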
CtBP-E1A blk: inhibitors of CtBP/E1A interaction; AlphaScreen GST-E1A/His-CtBP binding, 1536-well; active compounds read low; activity change, % (no concentration beside the values); hit rate 0.49% among 340,000; in the data active means activity change below about -65%; inconclusive means mostly about -30% to -63%; further: on the % scale 0 is the no-effect control and ±100 the full control effect
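Protein mix (5X: 125 nM each GST-E1A, His-CtBP) was incubated with pinned compound 2 h at 37 deg C in dark, in 50 mM Tris pH 8.0 buffer with 300 mM NaCl. Glutathione donor and nickel acceptor beads followed; AlphaScreen signal read after 1 h.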
HepG2 tox: HepG2 cytotoxicity, counter-screen for TGF-b inhibitors | HepG2 CAGA-GFP viability, ATP luminescence, 18 h | Potency, µM (doses to about 46.1 µM), for inactives: at the highest dose activity change, negative = cytotoxicity, hits mostly cytotoxic | hit rate 0.76% among 410,000 | AID 588856; further: potency means the concentration at half of the fitted maximal effect
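HepG2 CAGA-GFP cells (1000/well, DMEM with 1% FBS) received compound, then TGF-beta at 500 pg/mL final, and were incubated 18 hours at 37 degrees C. Viability was read by CellTiter-Glo luminescence. Media-only wells were set as complete cell-killing and DMSO as no toxicity.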
Six1-Eya2 blk: Six1/Eya2 interaction inhibition | Q15475+O00167 | AlphaScreen GST-Six1/His-Eya2 binding, biochemical; active compounds read low | activity change, % (concentration not given with the values) | hit rate 0.56% among 360,000 | AID 651725; in the data active means activity change below about -65%; inconclusive means mostly about -30% to -63%; further: on the % scale 0 is the no-effect control and ±100 the full control effect
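Homogeneous AlphaScreen proximity assay pairing GST-Six1 with His-tagged Eya2 (added as 5X mix: 250 nM and 500 nM) in 50 mM Tris pH 8.0, 300 mM NaCl, 1 mM TCEP. Glutathione donor and nickel acceptor beads; 1 h, 37 °C, dark.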
TGFb inhibitor: TGF-b pathway inhibition; HepG2 CAGA-GFP TGF-b/SMAD3 reporter, GFP fluorescence, 18 h; TGF-beta stimulated, 500 pg/mL final; Potency, µM (top dose mostly 46.1 µM), for the others: at the top dose activity, negative = inhibition, most hits filed as inhibitors; hit rate 1.2% among 410,000; further: potency means the concentration at half of the fitted maximal effect; on the % scale 0 is the no-effect control and ±100 the full control effect; nearly all actives have a fitted effect of over 65% in size
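First, reporter cells (HEPG2 CAGA-GFP) rested 2 h at 37 degrees C. Next, compounds were pinned in and TGF-beta added to 500 pg/mL final. After 18 h, GFP was imaged per cell and summed per well.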
An asterisk follows results filed as active; i = inactive; ? = inconclusive; · = no result shown; ! = not active in a repeat; [ ] = dose if it differs, or a comment. Shown are actives, neighbours in structure and some others; about 2.8% of the full set was active somewhere. Unless noted, the call rests on the fitted dose curve; in most records, active means well fitted curve in the direction sought with a large enough effect; inconclusive means small, poorly fitted or top-dose-only effect, or another doubt; inactive means no such curve, though single readings can be large; an effect the other way counts as inactive or inconclusive.

SMILES | ATXN viability | ATXN2 expr inh | CtBP-E1A blk | HepG2 tox | Six1-Eya2 blk | TGFb inhibitor
Cc1ccc(NC(=O)c2cnc3sc(N4CCOCC4)nn3c2=O)cc1N(C)C | i | 4% | · | 7% | · | -8%
O=C(Nc1cccc(C(=O)OCc2cc(=O)n3c4c(sc3n2)CCCC4)c1)c1ccc(Cl)cc1 | · | · | · | -31% | · | 10µM*
COc1ccccc1N1CCN(CC(O)COc2ccc(C)cc2C(C)(C)C)CC1 (stereo not drawn) | · | · | · | 16µM* | · | ?
CCN(CC)CCCNC(=O)c1ccc2c(Cl)c3c(nc2c1)CCCC3 | 20µM*! | 28µM* | -15 | 1.6µM*! | -8 | 13µM*
CCn1c(C)cs/c1=N\S(=O)(=O)c1ccccc1 | i | 7% | 2 | 1% | 2 | -6%
Cc1ccc(C)c(NC(=O)c2ccccc2O)c1 | i | 12% | -8 | -14% | -15 | ?
CCN1CCN(S(=O)(=O)c2ccc(Cl)c(C(=O)Nc3ccc(OC(F)F)cc3)c2)CC1 | i | -5% | 9 | 8.9µM* | -1 | -22%
Cc1cccc(-c2[nH]c(C(C)(C)C)nc2-c2ccc3nccnc3c2)n1 | · | 27µM* | · | · | · | ·
CC(=O)C1(O)Cc2c(O)c3c(c(O)c2C(OC2CC(N)C(O)C(C)O2)C1)C(=O)c1c(O)cccc1C3=O (stereo not drawn) | · | · | · | -105% | · | 1.6µM*
Cc1nn(-c2ccccc2)c(Cl)c1/C=C/C(=O)c1ccccc1 | i | 27% | -3 | 11µM* | 0 | ?
O=C(/C=C/c1cccc([N+](=O)[O-])c1)NCCSCc1ccc(Cl)cc1Cl | i | ? | 2 | -26% | -4 | 13µM*
CC[C@@H]1C(=O)N(C)c2cnc(Nc3ccc(C(=O)NC4CCN(C)CC4)cc3OC)nc2N1C1CCCC1 | · | -6% | · | · | · | ·
CCS(=O)(=O)N1CC(=O)N(c2cc(C)cc(C)c2)C(C)(C(=O)NC2CCCCC2)C1 (stereo not drawn) | · | · | · | -2% | · | 0%
O=C(Nc1cccc(Nc2ncc(Br)c(NCCc3cnc[nH]3)n2)c1)N1CCCC1 | · | 19µM* | · | · | · | ·
O=C1NC(=O)C(Cc2ccccc2F)(C2CCN(Cc3cccn3-c3cccnc3)CC2)N1 (stereo not drawn) | i | · | · | · | · | ·
OC[C@H](Cc1ccccc1)Nc1nc(Oc2ccc3c(c2)CCC3)nc2c1ncn2Cc1ccc(-c2ccccc2)cc1 | · | 139% | · | · | · | ·
O=C(/C=C/c1ccccc1)NC(NC(=S)Nc1cc(Cl)ccc1Cl)C(Cl)(Cl)Cl (stereo not drawn) | ? | ? | -2 | -7% | 1 | 2.2µM*
CCC(O)CNC(=O)c1cnn(-c2nccc(-c3cc(C)sc3C)n2)c1C1CC1 (stereo not drawn) | i | · | · | · | · | ·
CCCCCCCCCC[n+]1cc(Br)cc(Br)c1 | · | · | · | 22µM* | · | ?
O=C(NOCC1CC1)c1ccc(F)c(F)c1Nc1ccc(I)cc1Cl | ? | 31µM* | · | · | · | ·
CC1(C)Cc2c(c(N3CCOCC3)nc3snc(Br)c23)CO1 | i | -3% | 6 | -8% | -6 | -4%
O=C(O)CCNc1cc(N2CCN(C(=O)c3ccco3)CC2)c2noc3c2c1C(=O)c1ccccc1-3 | ? | -17% | -85* | -3% | -74* | -11%
C/C(=N\NC(=O)c1cc(C2CC2)nc2ccccc12)c1ccc(C)s1 | i | 2% | -8 | 0% | 1 | -2%
CC(=O)Nc1ccc2c(=O)n(-c3ccccc3)sc2c1 | · | ? | 2 | -78% | -4 | ?
C[C@H](c1ccccc1)N1C[C@H](COCc2ccccc2)Oc2cc(N3CC[C@H](N(C)C)C3)ccc2S1(=O)=O | 16µM* | ? | ? | · | ? | ·
SMILES | ATXN viability | ATXN2 expr inh | CtBP-E1A blk | HepG2 tox | Six1-Eya2 blk | TGFb inhibitor
Cc1nc2c(OCCOc3ccccc3)cccn2c1N(C)C(=O)CCC1CCCC1 | ? | ? | 0 | -16% | 4 | ?
Cc1sc2ncn(CC(=O)Nc3ccc(C(F)(F)F)cc3)c(=O)c2c1S(=O)(=O)N1CCN(C)CC1 | i | -3% | · | -27% | · | 28%
Oc1cccc(-c2nc3ncccn3c2Nc2cccc(C(F)(F)F)c2)c1 | ? | ? | · | -69% | · | 13µM*
CC(C)C[C@H](NC(=O)CNC(=O)c1cc(Cl)ccc1Cl)B1OC(=O)CC(CC(=O)O)(C(=O)O)O1 (stereo partly drawn) | · | 0.22µM* | · | · | · | ·
O=C(N/N=C/c1cc(Br)c(O)c(Br)c1O)c1ccc2c(c1)OCCO2 | i | ? | -97* | -4% | -85* | -27%
O=C(Cn1nnc(-c2ccc(CN3CCOCC3)cc2)n1)Nc1nc(-c2ccccc2)cs1 | i | -10% | -24 | -44% | -21 | 13µM*
ON=C1c2ccccc2-c2ccc(Br)cc21 | i | 2% | 1 | -11% | -4 | -20%
COC(=O)C1=C(C)NC(C)=C(C(=O)OCC(C)C)C1c1ccccc1[N+](=O)[O-] (stereo not drawn) | ? | ? | ? | -45% | -6 | 18µM*
Cc1cn2c(=O)cc(COC(=O)COc3ccccc3C)nc2s1 | i | 3% | · | -3% | · | -12%
N#Cc1c(SCC(=O)Nc2nncs2)sc2c(O)cc(=O)[nH]c12 | i | -2% | -82* | -4% | ? | -1%
CC(C)C[C@H]1CN([C@@H](CC(C)C)CN2CCCC2CN2C(=S)NC[C@@H]2Cc2ccc(O)cc2)C(=S)N1CCc1ccccc1 (stereo partly drawn) | ? | -24% | -3 | -2% | -17 | ?
Cc1ccc(S(=O)(=O)c2cn(CC(=O)Nc3ccc4c(c3)OCO4)c3ccc(C)cc3c2=O)cc1 | i | 4% | · | 2% | · | 2%
CCNC(=O)Cn1c(-c2cccs2)cc2ccccc21 | i | -1% | · | -3% | · | -4%
COc1ccc2c(c1)c(CC(=O)Nc1cccc(S(N)(=O)=O)c1)c(C)n2C(=O)c1ccc(Cl)cc1 | ? | ? | 0 | -43% | -5 | 16µM*
CCCOC(=O)c1ccc(Oc2cn[nH]c2-c2ccc(OCC)cc2O)cc1 | ? | ? | 0 | -111% | -9 | ?
O=C(CSc1n[nH]c(-c2ccc(F)cc2)n1)NCc1ccccc1Cl | · | · | · | -23% | · | ?
Cc1ccc2nc(Nc3nc(-c4ccccc4)cc(=O)[nH]3)nc(C)c2c1 | i | -25% | -3 | 3% | 3 | ?
CC(C)C[C@H](N)c1cn([C@@H](CCCCN)C(=O)N2CCNCC2)nn1 | ? | 1.6µM* | -24 | -49% | -10 | ?
Cc1oc(-c2cccc(Cl)c2)nc1CS(=O)(=O)CC(=O)NC(C)CCc1ccccc1 (stereo not drawn) | ? | ? | · | -34% | · | 10µM*
Cc1ccc(C(=O)Nc2cccc(C(=O)OCc3cc(=O)n4c5c(sc4n3)CCCC5)c2)cc1 | · | · | · | -25% | · | ?
CN1/C(=C\C=N\O)C(C)(C)c2ccccc21 | i | 14% | 3 | -7% | 7 | -18%
